# Laboratory results: PMC5540273 (PLoS ONE, 2017)
# Columns and labels:
# Conditions in all cases: concentration: 1 μM,replicates: in singlicate; n = 1
# DCAMKL2 = tested on: T1, DCAMKL2
# T1 construct: gene DCLK2
# DCAMKL3 = tested on: T2, DCAMKL3
# T2 construct: gene DCLK3
# DDR1 = tested on: DDR1
# DDR2 = tested on: DDR2
# DLK = tested on: T3, DLK
# T3 construct: gene MAP3K12
# DMPK2 = tested on: T4, DMPK2
# T4 construct: gene CDC42BPG
# DMPK = tested on: DMPK
# DRAK1 = tested on: T5, DRAK1
# T5 construct: gene STK17A
# DRAK2 = tested on: T6, DRAK2
# T6 construct: gene STK17B
# DYRK1A = tested on: DYRK1A
# DYRK1B = tested on: DYRK1B
# DYRK2 = tested on: DYRK2
# EIF2AK1 = tested on: EIF2AK1
# EPHA1 = tested on: EPHA1
# EPHA2 = tested on: EPHA2
# EPHA3 = tested on: EPHA3
# EPHA4 = tested on: EPHA4
# EPHA5 = tested on: EPHA5
# EPHA6 = tested on: EPHA6
# EGFR = tested on: EGFR
# 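Also: KINOMEscan kinase panel screen.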
Compound,%Inh (DCAMKL2) [%],%Inh (DCAMKL3) [%],%Inh (DDR1) [%],%Inh (DDR2) [%],%Inh (DLK) [%],%Inh (DMPK2) [%],%Inh (DMPK) [%],%Inh (DRAK1) [%],%Inh (DRAK2) [%],%Inh (DYRK1A) [%],%Inh (DYRK1B) [%],%Inh (DYRK2) [%],%Inh (EIF2AK1) [%],%Inh (EPHA1) [%],%Inh (EPHA2) [%],%Inh (EPHA3) [%],%Inh (EPHA4) [%],%Inh (EPHA5) [%],%Inh (EPHA6) [%],%Inh (EGFR) [%]
CNC(=O)c1ccccc1Sc1ccc2c(/C=C/c3ccccn3)n[nH]c2c1,14,76,18,14,41,6,0,76,0,0,0,0,6,12,9,0,0,0,0,
NC(=O)c1cc(-c2ccccc2)cc2c(C3CCNCC3)c[nH]c12 [GSK301362],2,53,,0,23,8,30,0,0,28,45,23,0,18,10,0,6,0,3,25
COc1ccc(C[C@@H](CN)NC(=O)c2cc(Br)c(-c3ccnc4[nH]ccc34)s2)cc1.Cl.Cl [GSK1389063],38,86,2,26,10,99.4,28,44,0,97.6,91.3,69,7,52,17,44,25,0,33,37
Nc1nc(Nc2ccccc2)cc(-c2ccc3c(N)n[nH]c3c2)n1 [GSK2225749],0,61,0,26,3,0,0,99.5,97.2,48,19,88,0,0,32,0,0,0,0,16
O=C(NCCNc1ccnc(NCc2ccc(F)cc2)n1)c1cc2ccccc2s1 [GSK1379944],0,4,,0,0,0,0,0,0,30,0,0,0,10,17,0,22,0,19,23
CC(C)Nc1cc(-c2ccc3c(N)n[nH]c3c2)nc(N)n1 [GSK2221681],20,51,0,0,28,0,0,99,0,50,14,87,0,0,0,0,0,0,0,58
CC(C)N1C(=O)Cc2cc(Nc3ncc(C(F)(F)F)c(NCc4cccc(S(C)(=O)=O)c4)n3)ccc21,0,34,,0,0,0,0,74,82,2,38,19,0,4,0,9,1,3,3,0
C[C@@H](Oc1cc(-c2cnn(C3CCNCC3)c2)cnc1N)c1c(Cl)ccc(F)c1Cl,79,22,59,44,94.6,0,22,0,0,12,0,30,14,93.5,82,37,49,51,90.2,0
